A selection: hits, their analogues and other compounds. The true share with any hit is near 1.2%.
PKM2 act: qHTS Assay for Activators of Human Muscle isoform 2 Pyruvate Kinase. Pyruvate kinase PKM (Homo sapiens), P14618. AID 1631, 2009. actives 0.34% (n = 260,000). purified PKM2, Kinase-Glo ATP luminescence, activation; response scale: 0% is enzyme alone, no compound. Potency, µM (highest dose often 57.5 µM), for the others: top-dose activation, actives largely listed as activators; further: potency means the concentration at half of the fitted maximal effect; nearly all actives have a fitted effect of over 55% in size
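Kinase-Glo luminescence reports ATP generated from ADP (0.1 mM) and PEP (0.5 mM) by purified hPK-M2 after 1 h at room temperature, pH 7.2 imidazole buffer; intermediate enzyme activity allows detecting inhibitors and activators.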
PI4K2A inh: qHTS for small molecular inhibitors of PI4K2A; activity change, negative = inhibition, % at 76.9 µM; actives 0.13% (n = 420,000); purified PI4K2A, ADP-Glo luminescence, 1 h; hits give low values; AID 1346378, 2018; Phosphatidylinositol 4-kinase type 2-alpha (Homo sapiens), Q9BTU6; in the data active means activity change below about -50%; inconclusive means mostly about -30% to -49%;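 further: -100% = wells without enzyme as full effect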
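In this quantitative HTS, ADP production by PI4K2A was quantified luminescently after 1 h at ambient temperature; 100 microM adenosine served as plate-quality control.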
TrxR1 substrate: qHTS Assay for Substrates of Mammalian Selenoprotein Thioredoxin Reductase 1 (TrxR1): qHTS | Thioredoxin reductase 1, cytoplasmic (Rattus norvegicus), O89049 | purified TrxR1 substrate turnover, NADPH consumption readout | Potency, µM (top dose mostly 114 µM), inactives show at the highest dose activity change, negative = substrate turnover | actives 0.01% (n = 390,000) | AID 588456, 2011; further: potency means the concentration at half of the fitted maximal effect; nearly all actives have a fitted effect of over 50% in size
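Rat TrxR1, dispensed at 90 nM, was prereduced with 400 uM NADPH (final) for 5 min at ~22 deg C, then incubated with compound 15 min before 400 uM selenite. A first-read NADPH fluorescence drop versus no-compound background flagged substrates.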
rTrxR1 inhibitor: qHTS Assay for Inhibitors of Mammalian Selenoprotein Thioredoxin Reductase 1 (TrxR1): qHTS | Thioredoxin reductase 1, cytoplasmic (Rattus norvegicus), O89049 | recombinant rTrxR1, NADPH fluorescence consumption, selenite substrate | Potency, µM (top dose mostly 114 µM), inactives show top-dose activity change, negative = inhibition, actives largely listed as inhibitors | actives 1% (n = 390,000) | AID 588453, 2011; further: potency means the concentration at half of the fitted maximal effect; nearly all actives have a fitted effect of over 65% in size
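Rat TrxR1 (90 nM in the dispensed reagent) was pre-reduced with 400 uM NADPH for 5 min at room temperature, then incubated with compound for 15 min. After 400 uM selenite was added, NADPH fluorescence (Ex 340/Em 450 nm) was followed for 8 min.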
GALK inh: qHTS Assay for Inhibitors of Human Galactokinase (GALK) | P51570 | Purified GALK, Kinase-Glo residual ATP luminescence | Potency, µM (titrated, usually from 57.5 µM), without a hit: at the highest dose activity change, negative = inhibition, usual class: inhibitors | actives 0.007% (n = 270,000); further: potency means the concentration at half of the fitted maximal effect
Target sequence (P51570 whole entry, looked up): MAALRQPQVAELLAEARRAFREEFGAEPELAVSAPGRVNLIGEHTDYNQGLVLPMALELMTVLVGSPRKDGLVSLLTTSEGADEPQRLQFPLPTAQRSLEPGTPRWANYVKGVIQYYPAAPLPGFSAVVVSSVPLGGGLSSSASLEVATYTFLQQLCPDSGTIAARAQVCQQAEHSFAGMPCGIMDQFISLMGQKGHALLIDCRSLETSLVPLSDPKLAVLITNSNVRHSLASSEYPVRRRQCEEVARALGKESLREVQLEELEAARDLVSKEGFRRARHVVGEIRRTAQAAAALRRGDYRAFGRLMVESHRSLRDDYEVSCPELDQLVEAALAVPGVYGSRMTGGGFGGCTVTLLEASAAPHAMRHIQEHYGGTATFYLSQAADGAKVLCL
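Luminescence from leftover ATP (Ultra-Glo luciferase/luciferin) served as read-out after a 1 h room-temperature reaction of 5 nM GALK with 35 uM ATP and 100 uM galactose.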
* = called active by the depositor; ? = inconclusive; nt = no result given; [ ] = dose if it differs, or a comment. Unless noted, the call rests on the fitted dose curve; in most records, active means well fitted curve in the direction sought with a large enough effect; inconclusive means small, poorly fitted or top-dose-only effect, or another doubt; inactive means no such curve, though single readings can be large; an effect the other way counts as inactive or inconclusive. Unless noted, on the % scale 0 is the no-effect control and ±100 the full control effect.

SMILES | PKM2 act | PI4K2A inh | TrxR1 substrate | rTrxR1 inhibitor | GALK inh
Cc1ccc(NC(=O)CN2CCCN(S(=O)(=O)c3ccc(Br)s3)CC2)cc1 | 5.9% | 1.1 | -8.6% | 70.8µM* | 1.5%
CCOC(=O)c1[nH]c2c(c1Cc1ccccc1OC)C(=O)CC(c1ccc(OC)cc1)C2 (stereo unspecified) | nt | -0.4 | 2.6% | 12.7% | nt
CCN(C(=O)C(C)N1C(=O)/C(=C/c2ccco2)SC1=S)C1CCS(=O)(=O)C1 (stereo unspecified) | nt | ? | 4.3% | -39.9% | -0.3%
CCOc1ccc(C(c2c(O)nc(SC)n(C)c2=O)c2c(O)nc(SC)n(C)c2=O)cc1 | -4.7% | -21.7 | 8.8% | 8.91µM* | -0.3%
c1coc(Cn2c(-c3ccco3)nc3ccccc32)c1 | 2.6% | -11.5 | 27.0% | 3.16µM* | 0.3%
CC(C)C[C@@H]1COc2cc(F)ccc2S(=O)(=O)N1C | nt | -3.3 | nt | nt | nt
CCN(CC)C(=O)c1sc2c(c1C)c(=O)n(-c1ccc(Cl)c(Cl)c1)c(=O)n2Cc1ccccc1C#N | nt | 0.9 | -11.8%[57.1 µM] | -3.3%[57.1 µM] | nt
CCOC(=O)c1cc(=O)n2nc(-c3ccccc3F)nc2s1 | 4.8% | -6.0 | 0.5%[57.1 µM] | 11.2µM* | -5.1%
Cc1ccn2c(Nc3ccc4c(c3)OCO4)c(-c3ccc(C)o3)nc2c1 | nt | -2.3 | 52.7% | -5.7% | nt
COc1ccc(NS(=O)(=O)c2cc3c(cc2C)NC(=O)CO3)c(OC)c1 | 6.5% | -0.7 | 4.4%[57.1 µM] | 11.0%[57.1 µM] | nt
Cn1c2ccccc2c2cnn(CC(=O)O)c(=O)c21 | 0.5% | -15.0 | 7.1% | -4.9% | -2.0%
Nc1ncnc(Sc2ncccn2)c1[N+](=O)[O-] | 9.8% | -6.7 | -0.8% | 1.41µM* | 2.3%
O=C(/C=C/c1ccccc1)c1ccc2c(c1)OCCCCO2 | -3.4% | -17.6 | -1.7% | -7.3% | -7.0%
O=S1(=O)c2ccccc2N=NN1Cc1ccc(Cl)c(Cl)c1 | 26.3% | nt | nt | nt | 0.3%
O=C1C(Cl)=C(N2CCC(C(=O)O)CC2)C(=O)c2ccccc21 | 7.8% | -14.7 | -0.5% | 1.12µM* | ?
CSCCCNC(=O)CN1C(=O)C2CCCCN2C(=O)c2ccccc21 (stereo unspecified) | nt | 1.0 | nt | nt | nt
CCOc1ccc(S(=O)(=O)N2CCN(C(=S)NCc3ccco3)CC2)cc1 | 14.1µM* | -2.4 | -1.4% | 3.8% | -3.0%
CCc1cccc(NC(=O)CSc2ncc3c(n2)-c2ccccc2N(CC)S3(=O)=O)c1 | nt | 1.0 | -0.7%[57.1 µM] | -4.9%[57.1 µM] | nt
COc1ccc(N2CCN(Cc3nnc(-c4cccc(Br)c4)o3)CC2)cc1 | nt | -3.6 | -3.5% | 7.5% | nt
C=CCN1C(=O)[C@H](CC(=O)NCc2cccs2)[C@@]2(C(=O)OCC)CCCC=C12 | nt | -4.3 | nt | nt | nt
Cc1ccccc1NS(=O)(=O)c1cc2c(cc1C)NC(=O)CO2 | 5.62µM* | 1.0 | 1.3%[57.1 µM] | 20.1%[57.1 µM] | nt
N#Cc1c(N)n(C2OC(CO)C(O)C2O)c2ncnc(N)c12 (stereo unspecified) | nt | -61.7* | 10.9%[57.1 µM] | -5.8%[11.4 µM] | nt
CC(=O)c1ccc(NC(=O)c2noc3c2CCC3)cc1 | -0.3% | -5.4 | -10.1% | 50.1µM* | -1.5%
Cc1ccc(NC(=O)C(Cc2ccccc2)n2cccc2)c(C)c1 (stereo unspecified) | nt | 2.0 | -3.2% | 2.6% | nt
COc1ccc(C2C(C#N)=C(N)Oc3cc(O)ccc32)cc1C (stereo unspecified) | 0.1% | 1.0 | -1.2% | 15.8µM* | -2.1%
O=C(NC(=S)NNS(=O)(=O)c1ccc(Cl)cc1)c1cccnc1 | -1.6% | 3.1 | 9.3% | 17.8µM* | 0.6%
CC#CC(=O)N[C@H]1CC[C@@]23CCCN2C(=O)CCC[C@H]3[C@H]1C | nt | -3.6 | nt | nt | nt
Cc1cccc(C)c1NC(=S)NCCc1ccc(O)c(O)c1 | 28.2µM* | 4.3 | 6.0% | ? | -1.3%
N#CCCN(C(=O)CCl)c1cccc(Cl)c1 | 2.4% | 13.5 | 7.1% | 8.91µM* | -0.8%

Compound activity from PubChem BioAssay.
